The values below come from PubChem BioAssay AID1259240 (Keith Lab, Institute of Cancer Science, University of …, 2017).

Structures are written as SMILES. Active and inactive are the calls of the source. Rule as the data show it: active = fold change mostly below about -2 (no sharp cut-off); inactive = mostly above about -1.8.

This assay can be described thus: TERT promoter activity modulators, primary screen, cell-based, luciferase reporter, human (AID 1259240). The conditions noted are these: A2780 TERT promoter luciferase reporter, 16 h; at 20 µM, fold versus average of vehicle-only wells. In general terms: Reporter assays use an easily measured gene product as a stand-in for the process of interest.
With `Cc1nc(SCC(=O)Nc2ccc([N+](=O)[O-])cc2)c2c(=O)n(C)c(=O)n(C)c2n1`, the fold change is -1.11 (inactive).
On to `CCn1c(SCC(=O)N2CCCc3ccccc32)nnc1-c1c[nH]c2ccccc12`, for which the call was inactive.
In the case of `Cc1[nH]n(-c2nc3ccccc3[nH]2)c(=O)c1C=Nc1ccc(F)cc1`, the call was inactive.
`COc1ccc(C2c3c(oc4ccc(F)cc4c3=O)C(=O)N2Cc2ccc3c(c2)OCO3)cc1` (stereo not given): the fold change was -1.27 (inactive).
With `Cc1cc(=O)[nH]c(SCC(=O)c2c[nH]c3ccccc23)n1`, the result was inactive.
As for `CCOC(=O)c1oc2ccc(S(=O)(=O)n3nc(-c4ccc(OC)cc4OC)cc3N)cc2c1C`, the fold change was -1.57 (inactive).
The same measure, in the same setting: as for `O=C(O)c1ccc(CNc2c(N3CCOCC3)c(=O)c2=O)cc1`, the figure is 1.05 (inactive); as for `CC(O)C(Nc1ncnc2ccccc12)C(=O)O` (stereo not given), -1.06 (inactive); as for `CC(Sc1nc(-c2ccco2)nc2c1c(=O)n(C)c(=O)n2C)C(=O)O` (stereo not given), 1.38 (inactive).
Still for that read-out and setting: as for `CN(C)c1nc(C(N)=O)nc(N2CCOCC2)n1`, the figure is 1.62 (inactive); as for `COc1ccc(-c2cc(C(F)(F)F)nc(SCCC(=O)N3CCN4CCCC4C3)n2)cc1` (stereo not given), -1.73 (inactive); as for `CCCN(CCC)S(=O)(=O)c1ccc2c(c1)oc(=O)n2CC(=O)OCC`, -1.16 (inactive).
On the same count and under the same terms, with `Cc1ccc2c(C)nc(NC3=NCN(CC4CCCO4)CN3)nc2c1` (stereo not given) the figure was -1.73 (inactive).
As to `O=C(CN1C(=O)c2ccccc2S1(=O)=O)N1CCN(c2cccc(Cl)c2)CC1`, the fold change was -1.25 (inactive).
Same read-out and setting: with `CCNc1nc2c(c(=O)n(C)c(=O)n2C)n1Cc1ccc(Cl)cc1` the figure was 1.15 (inactive).
On to `Fc1ccc(Br)cc1C1C=C(c2cccnc2)Nc2ncnn21` (stereo not given), for which the compound was classed as inactive.
Regarding `O=C(Nc1ccc(F)c(F)c1)C1CCCN1S(=O)(=O)c1cccc2nsnc12` (stereo not given), the fold change was -1.3 (inactive).
For the compound `O=C1C2C(c3cccs3)NC(Cc3ccccc3)(C(=O)O)C2C(=O)N1c1ccc(F)cc1` (stereo not given), the fold change is -1.06 (inactive).
The same measure, in the same setting: as for `CCN1C(=O)C2(/C(=C(/O)c3ccc(OC)cc3)C(=O)C(=O)N2CCOC)c2ccccc21` (stereo not given), the figure is 1.29 (inactive).
For `CC1=C(C(N)=O)C(c2ccc(O)cc2)n2nc(CCCO)nc2N1` (stereo not given), the result was inactive.
Turning to `CN(C)S(=O)(=O)c1cccc(-c2cn3cccnc3n2)c1`, the fold change is -2.07 (active).
For `CC1CN(C2=NC(=O)/C(=C/c3ccccc3Br)S2)CC(C)O1` (stereo not given), the fold change is -1.41 (inactive).
In the case of `COc1ccc(Nc2nc(N)nc(CSc3nccn3C)n2)cc1`, the fold change is 1.57 (inactive).
As to `CC1CCN(S(=O)(=O)c2ccc3c(c2)N(CC(=O)N2CCOCC2)C(=O)CO3)CC1`, the fold change is 1.44 (inactive).
Consider `CCCCNC(=O)c1ccc(CNc2c(NC3CCCC3)c(=O)c2=O)cc1`, for which the fold change is 1.11 (inactive).
For `Cc1sc2nc3ccc(N4CCCC4)nn3c(=O)c2c1C`, the fold change is -1.02 (inactive).
The same measure, in the same setting: as for `CC(=O)N1CCC(N(C(=O)Nc2ccc(F)cc2)C2CCCC2)CC1`, the figure is -1.02 (inactive).
For `COc1cccc(C2C(C#N)=C(N)Oc3n[nH]c(-c4ccc(Br)cc4)c32)c1OC` (stereo not given), the fold change is -1.08 (inactive).
On to `CCOC(=O)C1=C(CS(=O)(=O)c2ccc(C)cc2)NC(=O)NC1c1ccc(OC)cc1OC` (stereo not given), for which the fold change was -1.29 (inactive).
Still for that read-out and setting: with `CC1=CSC2=NC(=O)/C(=C\c3coc4ccccc4c3=O)C(=N)N12` the figure was -1.1 (inactive).
Regarding `Cc1nc2c3ccccc3nc(NNC(=O)CCC(=O)N3CCCC(C)C3)n2n1` (stereo not given), the fold change was -1.02 (inactive).
Consider `COc1ccccc1-c1c(C)nn2c(N3CCOCC3)cc(C)nc12`, for which the fold change is 1.18 (inactive).
Consider `Cc1nc(SCc2cccc(C(F)(F)F)c2)c2c(=O)n(C)c(=O)n(C)c2n1`, for which the fold change was 1.26 (inactive).
Take `O=S(=O)(c1cccc(-c2cn3ccccc3n2)c1)N1CCCCC1`: the fold change is -1.03 (inactive).
`CCOC(=O)N1CCN(c2c(N(CC)CCN(C)C)c(=O)c2=O)CC1`: the fold change was -1.33 (inactive).
Regarding `CCC(CC)COC(=O)C1=C(C)NC(=O)CC1c1ccccc1C` (stereo not given), the fold change is 1.08 (inactive).
On to `Cc1nc2c(-c3ccccc3)c(C)nn2c(C)c1CCC(=O)NO`, for which the fold change is -1.49 (inactive).
As to `CCOC(=O)C1CCCN(c2c(NCCCN3CC(C)CC(C)C3)c(=O)c2=O)C1` (stereo not given), the fold change is -1.02 (inactive).
For the compound `Cc1nc(SCc2c(F)cccc2Cl)c2c(=O)n(C)c(=O)n(C)c2n1`, the fold change is 1.27 (inactive).
Still for that read-out and setting: as for `O=C(C1CCN(S(=O)(=O)c2cccc3cccnc23)CC1)N1CCn2c1nc1ccccc12`, the figure is 1.05 (inactive).
